Screens as filed in PubChem.
Not all results are given here.
aSyn UTR act – Activators via SNCA 5'UTR binding, MLPCN; AID 1814, 2009; alpha-synuclein 5'UTR reporter, activators screen; activity score, % (tested at 7.5 µM), hits read low; hit rate 7.1% among 300,000; in the data active means activity score below about -60%
An asterisk follows results filed as active.

SMILES | aSyn UTR act
O=C(c1cc(COc2c(F)cccc2F)on1)N1C[C@H]2CC[C@H]1C2 | -114*
CCn1c(C)c(C)c2cc(C(=O)NC3CCCCCC3)ccc21 | -87*
COc1ccc2nc(NCc3cccnc3)sc2c1 | -75*
Clc1ccccc1Cn1nnc(-c2ccccc2)n1 | -153*
COc1ccc(C2C(=O)c3ccccc3C2=O)c(OC)c1 | -265*
Clc1ccc(SCc2cn3ccsc3n2)cc1 | -236*
N#C/C(C(=O)c1ccccc1)=C1/CCCCCN1 | -113*
O=C1/C(=C/Nc2ccc3c(c2)OCO3)CCc2ccccc21 | 96
COc1ccccc1-c1c(C(F)(F)F)oc2cc(OS(C)(=O)=O)ccc2c1=O | -101*
Cc1cc(=O)[nH]c(N/N=C/c2ccc(Br)s2)n1 | -119*
COc1ccc(-c2nc(NC(=O)CSc3nnc(C)s3)ns2)cc1 | -70*
O=[N+]([O-])c1cc(Cl)ccc1-c1nc(-c2ccccc2)no1 | -181*
O=C(CSc1nnnn1C1CCCC1)c1ccc2c(c1)OCCO2 | -102*
CC1CCN(C(=O)C2CC(c3ccc(F)cc3)=NO2)CC1 (stereo unspecified) | -88*
Cc1cccc(NC(=O)COc2ccc(Br)cc2)n1 | -71*
COC(=O)c1sccc1NC(=O)c1ccc(OC)cc1OC | -98*
Cc1nc2ccc(-c3nc4ccccc4[nH]3)cc2[nH]1 | -120*
O=C(Nc1ccc(Cl)cc1)c1cccs1 | -146*
CCN(CCn1cccn1)C(=O)CCc1nnc(-c2ccccc2)o1 | -73*
CCOC(=O)c1ccc(Nc2nc(C)cc(C)n2)cc1 | -104*
O=[N+]([O-])c1nn(-c2ccc3c(c2)OCCO3)n(O)c1=Nc1ccccc1 | 80
Cn1cccc1/C=C1\Cc2ccccc2C1=O | -142*
CCCn1c(-c2cccc([N+](=O)[O-])c2)nc2c1c(=O)[nH]c(=O)n2Cc1ccccc1 | 54
O=C(/C=C/c1ccccc1)NC1CC2CCC1C2 (stereo unspecified) | -110*
Nc1c(C(=O)Nc2ccc(S(=O)(=O)N3CCCC3)cc2)sc2nc3ccc(OC(F)(F)F)cc3cc12 | 109
SMILES | aSyn UTR act
CCCCNc1cnn(-c2ccccc2)c(=O)c1Cl | -74*
COc1ccc(NC(=O)Nc2cccs2)cc1OC | -82*
Cc1onc(-c2ccccc2)c1C(=O)NC(=S)NNC(=O)c1ccccc1O | 63
CC1CCCCC1NC(=O)Cn1nnc2ccccc2c1=O (stereo unspecified) | 61
O=C(N/N=C1\CCc2ccccc21)c1ccccc1Cl | -129*
O=C(Nc1cnc2ccccn2c1=O)c1ccc(Cl)cc1 | -139*
Cc1ccnc(NC(=O)COc2ccc3c(c2)CCC3)c1 | -90*
CCOc1ccc(N/C=C/C(=O)c2ccccc2)c([N+](=O)[O-])c1 | 87
CCC(=O)NNc1nc2c(C)cc(C)cc2s1 | -63*
CCCCc1c(C)nc2cc(-c3ccco3)[nH]n2c1=O | -68*
COc1ccc2nc(NC(=O)Nc3cccc4ccccc34)sc2c1 | -103*
COc1ccc(CCn2c(=N)c(C(=O)NCCN3CCOCC3)cc3c(=O)n4cccc(C)c4nc32)cc1OC | -93*
COc1ccc(-c2c(C)c3ccc(O)cc3oc2=O)cc1 | -97*
O=C(Nc1nnc(SCc2ccc(F)cc2)s1)c1ccc2ncsc2c1 | -100*
O=C(NNC(=S)Nc1ccccc1)c1cccc(Br)c1 | -95*
O=C(Nc1ccc2c(c1)OCO2)C1CCN(S(=O)(=O)c2cccs2)CC1 | -64*
CN1CCSc2ccc(C(=O)Nc3cccc(F)c3)cc21 | -134*
COc1ccccc1CNC(=O)Cc1ccccc1 | -77*
BrC(=C\c1ccccc1)/C=N/N1CCN(c2ccccc2)CC1 | -65*
O=C(Nc1cccc(Cl)c1)ON=C1c2ccccc2-c2ccccc21 | -66*
Cc1ccc(NC(=O)c2ccc3nc(N4CCOCC4)sc3c2)c(Cl)c1 | -68*
CC(C)(C)c1ccc(C(=O)N2CCCC2)s1 | -64*
CCC(=O)Oc1ccc(C(=O)Nc2ccc([N+](=O)[O-])cc2)cc1 | -170*
Cc1ccc(NC(=S)Nc2ccccn2)c(C)c1 | -147*
O=C(N/N=C/c1ccc2c(c1)OCO2)C(=O)Nc1ccccc1 | -84*
SMILES | aSyn UTR act
COC(=O)c1ccc(NC(=O)Nc2ccc(F)cc2)cc1 | -141*
CN(c1ccccc1)S(=O)(=O)c1cc(C(=O)OCC(N)=O)ccc1Cl | -85*
Cc1cc(C)c(-c2csc(NC(=O)/C=C/c3cccs3)n2)c(C)c1 | 38
COc1cccc(/C=N/Nc2ccc([N+](=O)[O-])cn2)c1O | 102
Cn1ncc(Br)c1C(=O)Nc1ccc(Br)cn1 | -89*
Cc1c(CC(=O)NC(C)C)c(=O)oc2cc3c(cc12)CCC(C)(C)O3 | -78*
CCCCN1CC(O)=C(c2nc3ccccc3[nH]2)C1=N | -107*
CC(/C=C/c1ccccc1)=N/NC(=O)c1cnccn1 | -120*
O=[N+]([O-])c1cccc(/C=N/Nc2ccccn2)c1 | -230*
O=C(N/N=C(\c1ccccc1)c1ccccn1)c1ccccc1Cl | 68
C=CCN1CCN(C(=O)CSc2ccccc2)CC1 | -103*
Cc1ccc2c(c1)sc(=NC(=O)c1cccs1)n2C | 85
Cc1noc(C)c1COc1cccc(C(=O)OCC(=O)N2CC(=O)Nc3ccccc32)c1 | 65
Cn1c(=N)n(CC(=O)c2ccc(Cl)c(Cl)c2)c2ccccc21 | 81
CN(C)c1ccc(C2=NOC(CN3C(=O)c4ccccc4S3(=O)=O)C2)cc1 (stereo unspecified) | -134*
CCCCC(=O)N/N=C(C)/C=C/c1ccccc1F | -76*
COc1cc(/C=C2/CCC/C(=C\c3cc(O)c(OC)c(Cl)c3)C2=O)cc(Cl)c1O | -143*
CC1CCCC(C)N1CCCNC(=O)c1ccc2nc(N3CCCCC3)sc2c1 (stereo unspecified) | -237*
O=C(/C=C/c1ccco1)Nc1ccccc1C(=O)O | -117*
c1ccc(CNc2nc3ccccc3[nH]2)cc1 | -79*
O=C(Cc1c[nH]c2ccccc12)Nc1nc2ccccc2[nH]1 | -101*
COc1ccc(-n2ncc3c(NCc4ccc5c(c4)OCO5)ncnc32)cc1 | -109*
O=C(NCc1ccc(F)cc1)Nc1cccc(Cl)c1 | -149*
CN1CCc2c(sc3c2C(=O)NC(c2cccs2)N3)C1 (stereo unspecified) | -103*
CCOC(=O)c1ccc(Nc2ncnc3nc[nH]c23)cc1 | -73*
SMILES | aSyn UTR act
Cc1ccc(/C=N/Nc2nc(C(C)(C)C)cs2)o1 | -123*
O=C(Nc1nnc(CCc2ccccc2)s1)c1cccs1 | -80*
COc1ccccc1-c1nc(-c2ccncc2)no1 | -123*
COc1cccc(Nc2ncnc3nc[nH]c23)c1 | -83*
CS(=O)(=O)Nc1ccccc1C(=O)N1CCN(c2ccccc2)CC1 | -73*
COC(=O)c1ccccc1NC(=O)COC(=O)c1ccccc1N=Nc1ccc(N(C)C)cc1 | -80*
COc1cccc(C(=O)NCCC2=CCCCC2)c1OC | -117*
Cc1ccc2nc(NC(=O)c3ccc4c(c3)OCO4)sc2c1 | -130*
Oc1cccc2ccc(Nc3ccccn3)nc12 | 98
